# KCNQ2 enhance – potentiators of rat KCNQ2 potassium channel; B-score at 10 µM; 0.54% of 310,000 active; CHO-K1 KCNQ2, FluxOR thallium flux fluorescence; stronger effect = higher value; O88943;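 active = fluorescence ratio B-score at least 3 SD of library B-scores, with initial fluorescence B-score within 3 of them, cut at about 5.3 in these data; same plate scores as AID 2156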;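 also: B-score of peak minus minimum over baseline fluorescence ratio after K+ and Tl+ stimulus; positive B-score means potentiation of KCNQ2 with more thallium influx and brighter signal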
# Target sequence (O88943 whole entry, looked up): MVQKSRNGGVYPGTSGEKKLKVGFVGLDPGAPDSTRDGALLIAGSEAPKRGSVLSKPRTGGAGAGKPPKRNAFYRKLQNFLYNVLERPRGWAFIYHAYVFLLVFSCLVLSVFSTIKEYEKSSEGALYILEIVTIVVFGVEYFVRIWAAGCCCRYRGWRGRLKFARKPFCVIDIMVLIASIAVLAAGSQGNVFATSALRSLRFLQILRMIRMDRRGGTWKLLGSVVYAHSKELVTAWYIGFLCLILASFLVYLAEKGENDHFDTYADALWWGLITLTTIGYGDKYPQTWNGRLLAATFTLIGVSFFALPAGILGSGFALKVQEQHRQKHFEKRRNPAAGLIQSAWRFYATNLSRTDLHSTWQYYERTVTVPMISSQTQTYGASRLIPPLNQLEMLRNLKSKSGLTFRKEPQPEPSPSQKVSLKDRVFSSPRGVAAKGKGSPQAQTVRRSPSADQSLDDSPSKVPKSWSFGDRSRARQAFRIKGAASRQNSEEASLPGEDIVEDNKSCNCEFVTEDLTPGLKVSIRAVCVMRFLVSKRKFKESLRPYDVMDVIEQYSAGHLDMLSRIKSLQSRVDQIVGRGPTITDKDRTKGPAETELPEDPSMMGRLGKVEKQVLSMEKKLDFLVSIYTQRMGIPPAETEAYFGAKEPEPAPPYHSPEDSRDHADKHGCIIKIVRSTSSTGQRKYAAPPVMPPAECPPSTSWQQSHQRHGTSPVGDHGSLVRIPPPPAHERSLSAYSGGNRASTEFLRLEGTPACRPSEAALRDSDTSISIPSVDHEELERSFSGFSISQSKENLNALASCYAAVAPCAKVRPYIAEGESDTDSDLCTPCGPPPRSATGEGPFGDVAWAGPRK
# KCNQ2 block – inhibitors of rat KCNQ2 potassium channel | 1.1% of 310,000 active | O88943 | B-score at 10 µM | CHO-K1 KCNQ2, FluxOR thallium flux, 20 min; stronger effect = lower value | AID 2156;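 active = fluorescence ratio B-score at most minus 3 library SDs, with starting brightness B-score within 2 library SDs, cut at about -5.5 in these data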
# KCNQ2 block conf – rat KCNQ2 channel inhibition, confirmatory screen; activity change, negative = inhibition, % at 10 µM; shares compounds with KCNQ2 block; 57% of 1,000 active; KCNQ2-expressing cells, thallium flux; stronger effect = lower value; AID 493025
# KCNQ1 spec – KCNQ2 inhibitor that also affects human KCNQ1 channel; shares compounds with KCNQ2 block; KCNQ1-expressing cells, FluxOR thallium flux fluorescence; stronger effect = lower value; activity change, negative = inhibition, % at 10 µM; 15% of 1,000 active;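 active = activity change at least 3 SD of negative controls below their mean in both duplicate wells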;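 also: CHO cells stably transfected with KCNQ1 and depolarized by potassium stimulus; peak minus minimum fluorescence over baseline after thallium addition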
# CHO parental ctr – KCNQ2 inhibitor counter-screen hit in parental CHO cells; 14% of 1,000 active; shares compounds with KCNQ2 block; activity change, % at 10 µM; thallium flux counter-screen; stronger effect = lower value
# KCNQ2 inh confirm – blocks rat KCNQ2 current in automated patch clamp; 49% of 550 active; AID 588531; calls only at 10 µM; KCNQ2-expressing cells; shares compounds with KCNQ2 block
# Numbers stand for hits; . = inactive; / = no result given; + = active, no number. Sampled rows, rich in hits. Any-hit rate of the full collection: about 1.6%. Unless noted, no rule for the calls is given here.
SMILES,KCNQ2 enhance,KCNQ2 block,KCNQ2 block conf,KCNQ1 spec,CHO parental ctr,others
O=S(=O)(c1ccc(N2CCC(c3ccc(Cl)cc3)=N2)cc1)N(CCO)CCO,.,.,/,/,/,
Cc1ccc(NC(=O)/C(=C/c2cccc([N+](=O)[O-])c2)NC(=O)C2CCCCC2)cc1,.,.,/,/,/,
CCOC(=O)C1=NN(C(=O)Cc2ccccc2)C(O)(c2ccc(Cl)cc2)C1 (configuration not stated),/,.,/,/,/,
CC(C)c1ccc(C(N)=S)cc1,/,.,/,/,/,
CC(=O)c1ccc(N2CCN(C(=O)CCC(=O)Nc3ccc4nc(N5CCN(C)CC5)cc(C)c4c3)CC2)cc1,.,.,/,/,/,
CCOC(=O)N1CCN(CCC(=O)c2ccc(Br)cc2)CC1,.,-7.1,.,.,.,
O=Cc1cccn1-c1nccc(-c2ccco2)n1,/,.,/,/,/,
Cc1nc2c(-c3ccc(F)cc3)c(C)nn2c(C)c1CCC(=O)N1CCN(c2ccccc2)CC1,/,.,/,/,/,
COC(=O)c1ccc(C(=O)NN)cc1,/,.,/,/,/,
CCCCCC(=O)Nc1cc(S(=O)(=O)N2CCOCC2)ccc1Oc1ccc(OCC)cc1,/,.,/,/,/,
Cc1ccc(-c2cc(C(=O)Nc3cccnc3)c3ccccc3n2)s1,.,-7.9,-18%,.,.,
Cc1cc(NC(=O)CSCC(=O)Nc2nc3ccccc3[nH]2)no1,/,.,/,/,/,
COc1ccc(-c2nc3ccc(C)cn3c2NCc2ccc3c(c2)OCO3)cc1,.,.,/,/,/,
Cc1cccc(-c2cc(C(=O)N3CCCc4ccccc43)c3ccccc3n2)c1,.,-6.8,-40%,-42%,-34%,KCNQ2 inh confirm=.
O=C(NCC(c1ccco1)N1CCc2ccccc21)c1ccccc1F (configuration not stated),/,.,/,/,/,
c1ccc(C2=Nc3c(ccc4ccccc34)C(c3ccncc3)=NN2)cc1,.,-12,-29%,.,.,KCNQ2 inh confirm=+
CCC(C)(C)n1nnnc1C(c1ccc(C)cc1)N(Cc1ccco1)Cc1cccs1 (configuration not stated),.,-9.93,.,.,.,
COc1ccc(CNC(=O)CN(Cc2ccc(Cl)cc2)S(=O)(=O)c2ccccc2)cc1,.,-7.5,-30%,.,.,KCNQ2 inh confirm=.
CCn1nc(C(=O)Nc2ccccc2N2CCCC2)c2ccccc2c1=O,.,-8,-38%,.,.,KCNQ2 inh confirm=.
COc1ccc(-c2nc3ccccn3c2NCc2ccc3c(c2)OCO3)cc1,.,-8.4,.,.,.,
CC1(C)OC2OC(C(=O)N/N=C/c3ccccc3F)C3OC(C)(C)OC3C2O1 (configuration not stated),.,.,/,/,/,
COc1ccccc1-c1c(C(F)(F)F)oc2cc(OC(=O)c3cccc([N+](=O)[O-])c3C)ccc2c1=O,/,.,/,/,/,
CC(C)C[C@H](NC(=O)N1CCn2c1nc1ccccc12)C(=O)NCc1ccccc1,.,-6.7,.,.,.,
COc1ccccc1-c1cc(C(F)(F)F)n2ncc(C(=O)N3CCc4ccccc4C3)c2n1,.,-7.6,.,.,.,
CC(C)(C)OC(=O)NCCCCCc1nnc(SCc2ccc(F)cc2)o1,/,.,/,/,/,
SMILES,KCNQ2 enhance,KCNQ2 block,KCNQ2 block conf,KCNQ1 spec,CHO parental ctr,others
COc1ccc(N=N/C(=C\O)C(=O)c2cccs2)cc1,/,.,/,/,/,
Cc1ccccc1C1NC(=S)NC2=C1C(=O)CCC2 (configuration not stated),/,.,/,/,/,
N#C/C(=C\c1cccnc1)C(=O)Nc1cccc2ccccc12,.,-6.7,.,.,.,
CC1(C)C(C=C(Cl)Cl)C1C(=O)N/N=C/c1ccccc1F (configuration not stated),.,-9.9,-28%,.,.,KCNQ2 inh confirm=+
CCOC(=O)N1CCC(NC(=O)c2ccc3c(c2)N=C(C)c2c(C)ccc(C)c2S3)CC1,/,.,/,/,/,
CC(=O)c1ccc(N(C(=O)Cc2c[nH]c3ccccc23)C(C(=O)NC2CCCCC2)c2cccs2)cc1 (configuration not stated),/,.,/,/,/,
COc1ccccc1CNC(=O)C1CCN(Cc2nc(-c3cccc(Cl)c3)oc2C)CC1,.,-7.78,.,.,.,
CC(C)(Oc1ccc(Cl)cc1)C(=O)N1CCN(c2ccccn2)CC1,.,-7.38,.,.,.,
COC(=O)c1ccc(N2CCOCC2)c(NC(=O)c2cccnc2)c1,.,.,/,/,/,
COc1ccccc1N1CCN(c2nc(C)nc3c2oc2ccccc23)CC1,.,-6.9,.,.,.,
Cc1cccc(-c2cc(C(=O)Nc3ccncc3)c3ccccc3n2)c1,/,.,/,/,/,
CN(C)CCCNC(=O)c1ccc(-c2nc(-c3ccc(Cl)cc3)cs2)cc1,.,-12,-22%,.,.,KCNQ2 inh confirm=.
O=C(NNC(=O)c1cc(-c2cccnc2)nc2ccccc12)Nc1ccc(Cl)cc1,.,-9.8,-27%,.,.,KCNQ2 inh confirm=.
Nc1nonc1-n1nnc(C(=O)N/N=C/c2ccoc2)c1CSc1ccc(Cl)cc1,/,.,/,/,/,
COc1ccc(C2=CSC3=NCCN23)cc1Br,/,.,/,/,/,
COc1ccc(C(=O)C2CCCN(C(=O)c3cc(C4CC4)[nH]n3)C2)c(C)c1 (configuration not stated),.,.,/,/,/,
O=C(/C=C/c1cccc(C(F)(F)F)c1)Nc1cccc(C(F)(F)F)c1,.,-8.2,.,.,.,
Cc1ccc(NC(=O)CCc2c[nH]c3ccccc23)nc1,.,.,/,/,/,
CCN(CC)S(=O)(=O)c1ccc(OC(C)C)c(NC(=O)c2c3c(nc4ccccc24)CCN(Cc2ccccc2)C3)c1,/,.,/,/,/,
O=C(O)c1cc(C(F)(F)F)nc2c(C(F)(F)F)cccc12,/,.,/,/,/,
O=C(NCC(c1ccco1)N1CCc2ccccc21)C(=O)Nc1ccccc1F (configuration not stated),/,.,/,/,/,
C[C@@H]1O[C@@H](O[C@H]2[C@H](Oc3cc(O)c4c(c3)OC(c3ccc(O)cc3)CC4=O)O[C@H](CO)[C@@H](O)[C@@H]2O)[C@H](O)[C@H](O)[C@H]1O (some centres not stated),/,.,/,/,/,
Cc1ccsc1C(=O)Nc1cccc(-n2cnnn2)c1,/,.,/,/,/,
Cc1cc(C(=O)NCC(c2cccs2)N2CCOCC2)ccc1[N+](=O)[O-] (configuration not stated),/,.,/,/,/,
CC(Oc1ccccc1)C(=O)N=C1SC2CS(=O)(=O)CC2N1c1ccccc1 (configuration not stated),/,.,/,/,/,
SMILES,KCNQ2 enhance,KCNQ2 block,KCNQ2 block conf,KCNQ1 spec,CHO parental ctr,others
Cn1ncc(Cl)c1C(=O)NNC(=O)Nc1cccc2ccccc12,/,.,/,/,/,
CCCCC[C@H]1CN(Cc2ccccc2)C(=O)[C@@H]1CC(=O)NCc1ccccc1,/,.,/,/,/,
O=C(CSc1nnc(NC(=O)C2CC2)s1)NCc1ccccc1,.,.,/,/,/,
CC1=CC(C#N)(C#N)C(C#N)(C#N)C(c2ccccc2)N1 (configuration not stated),/,.,/,/,/,
CCOC(=O)CCNC(=O)N1CCCC(N2CCN(c3ccc(OC)cc3)CC2)C1 (configuration not stated),/,.,/,/,/,
CC1CN(S(=O)(=O)c2cc(C(=O)N(CCc3ccccc3)Cc3ccccc3)ccc2Cl)CC(C)O1 (configuration not stated),.,-7.2,.,.,.,
OC(CNCc1cccc(Br)c1)c1ccccc1 (configuration not stated),.,.,/,/,/,
Cc1cccc(NC(=O)c2ccc(COc3cccc4ccccc34)o2)n1,.,-8.76,-38.0%,-34.0%,-27.5%,KCNQ2 inh confirm=.
C=C1CCN([C@@H](Cc2ccccc2)C(=O)NCc2ccccc2)S(=O)(=O)c2ccccc21,/,.,/,/,/,
Clc1ccc(CN(CC2CCCO2)C(c2cccs2)c2nnnn2C2CCCC2)cc1 (configuration not stated),/,.,/,/,/,
C=C1SC(Nc2c(C)cc(C)cc2C)=NC12CCCCC2,.,-7.6,-28%,.,.,KCNQ2 inh confirm=.
COC(=O)C(NC(C)=O)(Nc1nc(C)cs1)C(F)(F)F (configuration not stated),/,.,/,/,/,

# Screening results deposited in PubChem BioAssay by Johns Hopkins Ion Channel Center.
